In PubChem BioAssay (NCI):
About 83,000 compounds went through this panel and 20% of them were active in at least one assay; those are over-represented in the sample as a whole.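 A percent growth of 40 corresponds to 60% growth inhibition; 0 means no net growth; -100 means all cells died. Active threshold: below 10.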 A number with no mark means an inactive call. Active and inactive are the calls of the source.

Assays:
Test in all cases: NCI-60 one-dose screen, 48 h (100 = growth as untreated, 0 = no growth, -100 = all killed)
Conditions in all cases: 10 µM unless noted
[1] = tested on: HCT-15 colon
[2] = tested on: HT29 colon
[3] = tested on: SNB-19 CNS
[4] = tested on: U251 CNS
[5] = tested on: PC-3 prostate
[6] = tested on: SK-MEL-5 melanoma
[7] = tested on: LOX IMVI melanoma
[8] = tested on: SK-MEL-2 melanoma
[9] = tested on: EKVX NSCLC
[10] = tested on: SN12C renal
[11] = tested on: UO-31 renal
[12] = tested on: TK-10 renal
[13] = tested on: ACHN renal
[14] = tested on: CAKI-1 renal
[15] = tested on: A498 renal
[16] = tested on: CCRF-CEM leukemia
[17] = tested on: MOLT-4 leukemia
[18] = tested on: UACC-62 melanoma
[19] = tested on: SK-MEL-28 melanoma

| SMILES | growth [1] | growth [2] | growth [3] | growth [4] | growth [5] | growth [6] | growth [7] | growth [8] | growth [9] | growth [10] | growth [11] | growth [12] | growth [13] | growth [14] | growth [15] | growth [16] | growth [17] | growth [18] | growth [19] |
| --- | --- | --- | --- | --- | --- | --- | --- | --- | --- | --- | --- | --- | --- | --- | --- | --- | --- | --- | --- |
| O=C1c2c(c3c4ccccc4n(CCCCCCBr)c3c3[nH]c4ccccc4c23)C(=O)N1O | 7.75% (active) | -19.7% (active) | 24.2% | 10.9% | 4.24% (active) | -69.5% (active) | -70.2% (active) | -19.4% (active) | 19.8% | 8.36% (active) | 0.628% (active) | 18.1% | 4.33% (active) | -23.7% (active) | -9.63% (active) | 3.53% (active) | 0.344% (active) | – | – |
| Clc1cc(Cl)c2nc(-c3ccc(-c4ccc(/C=N/NC5=NCCN5)cc4)s3)cn2c1 | 38% | 35% | 100% | 87.2% | 76.5% | 88% | – | 106% | 80.8% | 92.5% | 72% | 110% | 105% | – | 38% | – | 73% | 98.8% | 99.7% |
| COc1ccc2cc(-c3ccc(-c4ccc(C(=N)N)cc4)s3)ccc2c1 | 62% | 19.8% | 95.9% | 101% | 88.6% | 94.8% | – | 103% | 104% | – | 89.7% | 48.1% | 101% | 91% | 94.3% | – | 94.3% | 99.3% | 107% |
| CCN(CC)CCC(CNc1ccnc2cc(Cl)ccc12)c1ccc(Cl)cc1 (stereo not given) | -9.14% (active) | -4.66% (active) | 10.7% | -61% (active) | 36.9% | -96.3% (active) | -1.91% (active) | -75.7% (active) | 67.4% | 42.2% | -84.7% (active) | -8.87% (active) | -74.5% (active) | -40.3% (active) | 0.939% (active) | 3.11% (active) | 7.05% (active) | – | -91.8% (active) |
| CC(C)(C)n1cc(-c2ccnc(NCCCNS(=O)(=O)c3ccc(C(F)(F)F)cc3)c2)c(-c2cccc(O)c2)n1 | -55.6% (active) | 2.27% (active) | 6.04% (active) | 12.9% | 13.2% | 16.7% | -81.8% (active) | 0.948% (active) | 36.3% | 40.3% | 40.7% | 92.2% | 25.3% | 37.8% | 60.1% | 21.4% | 2.23% (active) | – | -48.3% (active) |
| CCC(=O)OC1=CN2C(=NC(c3ccc(N)cc3)=CC2c2cc(OC)c(OC)c(OC)c2)S1 (stereo not given) | 27.6% | 3.44% (active) | 83.8% | 46.3% | 49% | 66.9% | 45.3% | 64% | – | 53.5% | 58.7% | 79.2% | 60.5% | 75.1% | 81.9% | 8.95% (active) | 39.8% | – | 50.8% |
| COc1ccc(-c2nc(-c3nc4cc(C)c(C)cc4[nH]3)cc3c2[nH]c2ccccc23)cc1 | 3.41% (active) | 1.21% (active) | 82.7% | 10.5% | 40.9% | 45.7% | -31.6% (active) | 86.9% | – | 55.2% | 56.3% | 81.4% | 39.6% | 66.2% | 93.6% | -7.91% (active) | 12.7% | – | 39.5% |
| CCOc1cc2c(Cl)ncnc2c(OCC)c1OCC | 55.1% | 78.4% | 97.3% | 82.6% | 18.1% | 77.4% | 83.1% | 52.2% | 88.4% | 94% | -17.7% (active) | 105% | 60.1% | – | 91.1% | 11.2% | 21.7% | – | 58.1% |
| CN1CCN(CCCOc2ccc3nc(Nc4ccc(Cl)c(C(F)(F)F)c4)ccc3c2)CC1 | 2.44% (active) | -37.5% (active) | 66% | 23.3% | 40.6% | 76.9% | -83.7% (active) | 89.9% | 71.8% | 63.9% | 69.6% | 75.9% | 55.9% | 83.8% | 101% | 17.6% | 19.1% | – | – |
| NC1=NC(SCc2ccccc2CCl)c2ncn(Cc3ccccc3CCl)c2N1 (stereo not given) | 76.5% | 14.4% | 74.7% | 36.8% | 78.6% | 48.4% | -80.2% (active) | -4.24% (active) | 77.9% | 37.8% | 61.3% | 56.2% | 31.8% | 32.4% | – | 7.36% (active) | 14.5% | – | 65.2% |
| CN1CCN(Cc2ccc(NC(=O)c3cncc(C#Cc4cnc(N)c5cnccc45)c3)cc2C(F)(F)F)CC1 | 7.9% (active) | -14.7% (active) | 32% | 28.9% | 26.8% | -45.3% (active) | -93.4% (active) | -65.4% (active) | 2.4% (active) | 5.24% (active) | -21.1% (active) | 12.8% | -9.19% (active) | -18.9% (active) | -54.8% (active) | 13% | 16.8% | – | -84.5% (active) |
| N=C(N)c1ccc(-c2cc(Cl)cc(Cl)c2)cn1 | 86.4% | 55.5% | 92.7% | 97.3% | 80% | 89.3% | – | – | 80.4% | 91.6% | 70.2% | – | 91.3% | – | 73.1% | 8.61% (active) | 89.1% | 97.2% | 97.3% |
| S=c1[nH]nc(-c2cc3ccc2CCc2ccc(cc2)CC3)n1C1CC1 | 96.6% | 95.7% | 95.5% | 97.4% | 95.8% | 95.7% | 95% | 110% | 88.9% | 94.8% | 88.8% | 143% | 102% | 98.6% | 97.8% | 104% | 105% | – | 102% |
| COc1c2occc2c(OC)c2c(=O)c(-c3cc(-c4ccc(F)cc4)c(C#N)c(N)n3)c(C)oc12 | 31.4% | 14.2% | 51.2% | 30.6% | 22.8% | 37.1% | 6.13% (active) | 59.9% | 32% | 39.5% | 25.3% | – | 41.8% | 50.5% | 25.7% | 16% | 5.86% (active) | – | – |
| Cc1nc2cncc(C#Cc3cncc(C(=O)Nc4ccc(CN5CCN(C)CC5)c(C(F)(F)F)c4)c3)c2nc1C | 8.31% (active) | 3.88% (active) | 49.7% | 36% | 25.6% | -18.1% (active) | -77.9% (active) | -47.7% (active) | 6.58% (active) | 4.16% (active) | -12.5% (active) | 17.5% | -5.33% (active) | -28.4% (active) | -36.9% (active) | 16.2% | 21.1% | – | -8.83% (active) |
| Cc1[nH]c2ccc(F)cc2c1CCNC(=O)C1CCN(C(=O)c2ccccc2)CC1 | 94.4% [25 µM] | 95.2% [25 µM] | 86.3% [25 µM] | 90.7% [25 µM] | 71% [25 µM] | 76% [25 µM] | – | 98.9% [25 µM] | 77.9% [25 µM] | 94.5% [25 µM] | 67.6% [25 µM] | 91.1% [25 µM] | 97% [25 µM] | 68.2% [25 µM] | 56.2% [25 µM] | – | 88% [25 µM] | 82.5% [25 µM] | 96.4% [25 µM] |
| c1ccc(-c2nc(N3CCNCC3)c3nc(-c4ccccc4)oc3n2)cc1 | -81.3% (active) | -86.6% (active) | 5.98% (active) | -93.5% (active) | -62.3% (active) | 36.2% | – | – | 74.3% | – | -91.6% (active) | -85.3% (active) | -99.2% (active) | -85.3% (active) | 80.6% | – | -34.6% (active) | -92.8% (active) | 101% |
| COc1cc(C(=O)/C=C/c2c(C)n([O-])c3ccc(C(F)(F)F)cc3[n+]2=O)cc(OC)c1OC | 86.1% | 5.72% (active) | 90.9% | 87.1% | 91.8% | 102% | 88.4% | 95.5% | 115% | 88.3% | 47.1% | 42.4% | 53.6% | -11.9% (active) | 115% | 36.6% | 65.4% | – | 98.8% |
